# Hits are enriched below; roughly 0.67% of the tested compounds scored in any of these assays.
# Cdc25B inh: human M-phase inducer phosphatase 2 inhibition | recombinant Cdc25B, OMFP fluorescence Ex485/Em525 | inhibition, %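 (compounds tested at 10 µM final in the well)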 | actives 0.1% (n = 65,000); in the data active means inhibition above about 50%
# DUSP1 inh: blocks human MKP-1 phosphatase activity; P28562; recombinant MKP-1, OMFP hydrolysis fluorescence; inhibition, %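 (compounds tested at a single concentration somewhere between 10 and 100 µM)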; actives 0.15% (n = 65,000);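 active means inhibition above about 50%, limit read from the data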;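 further: 0% = DMSO max control wells and 100% = wells with enzyme stopped by NaOH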
# WNV NS2B-NS3 inh: blocks West Nile virus NS2B-NS3 protease activity | z-score (concentration not given with the values) | WNV NS2B-NS3 protease, fluorogenic substrate Ex360/Em465; active compounds read low | AID 577 | actives 0.18% (n = 65,000); in the data active means z-score below about -3
# ROCK2 inh: inhibitors of human Rho kinase 2 | O75116 | purified ROCK2, Kinase-Glo ATP depletion luminescence | inhibition, % at 6 µM | actives 0.35% (n = 60,000) | AID 604;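 active means inhibition above the screen-wide mean inhibition plus 3 SD, cut at about 18% in these data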;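 further: plate controls were DMSO wells for no effect and Y-27632 control wells after no-enzyme background subtraction for full effect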
# PKA inh: blocks human protein kinase A activity; P17612; PKA Kemptide phosphorylation, Kinase-Glo ATP luminescence; inhibition, % at 6 µM; actives 0.1% (n = 65,000); AID 524;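 active means inhibition above the screen-wide mean inhibition plus 3 SD, cut at about 21% in these data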
# The depositor's hits bear a star; x = no result shown.
SMILES,Cdc25B inh,DUSP1 inh,WNV NS2B-NS3 inh,ROCK2 inh,PKA inh
COC(=O)c1cc2c(C)nn(-c3ccccc3)c2s1,3.3,35.4,0.66,7.3,2.6
Cn1c(=O)c2cc(S(=O)(=O)NCCC(=O)NCCC3=CCCCC3)ccc2n(C)c1=O,-4.4,57.2*,0.3,2.6,13.7
Cn1c(NC(=O)c2ccc(Br)o2)cc(=O)n(C)c1=O,-0.9,18.7,-0.37,4.2,0.5
O=C(c1ccccc1)c1ccc2nc[nH]c2c1,3.4,0.2,-0.66,32.9*,13.9
O=c1[nH]cnc2cc(Cl)ccc12,-2.3,-16.3,2.41,18.5*,13.9
Nc1ccc2ncccc2c1,3.1,-21.5,-0.61,3.4,5.5
Cn1c(SCC(=O)NCc2ccccc2)nc2ccccc21,1.5,-12.5,0.55,-1.1,-3.6
CCOC(=O)N1CCN(C2=CC(=O)OC23CCCCC3)CC1,2.3,19.0,-5.16*,-0.6,-3.3
Cc1cccc(N2C(=O)CC(N3CCN(c4cccc(C(F)(F)F)c4)CC3)C2=O)c1 (configuration not stated),-13.7,4.2,-0.11,3.3,8.0
COc1ccc(/C=C/C(=O)Nc2ccccc2C(=O)O)cc1OC,6.1,-13.6,0.61,-0.5,-7.1
COc1cccc(C(=O)Oc2cc(N)n(S(=O)(=O)c3ccc(C)cc3)n2)c1OC,3.1,12.2,-0.9,3.1,6.0
CCOC(=O)N1CCN(c2c(-c3ccc(C)cc3)c(=O)c2=O)CC1,-16.6,1.3,1.37,0.5,11.5
c1ccc2c(-c3ccncc3)c[nH]c2c1,4.0,-25.6,1.52,89.4*,65.3*
O=C(Nc1ccc2oc(-c3cccnc3)nc2c1)c1cccnc1,-5.4,-0.2,-0.78,15.4,11.5
[O-]/[N+](=C\c1ccncc1)c1ccc(Br)cc1,-21.0,56.6*,-0.44,x,x
Cc1ccc(CCNC(=O)CCNS(=O)(=O)c2ccc3c(c2)c(=O)n(C)c(=O)n3C)cc1,1.5,-1.9,-0.21,5.9,5.8
COc1cc(C)nc(Oc2ccc(OCCOc3ccc(C)cc3)nn2)n1,14.9,-25.6,-8.5*,13.1,4.8
Cc1c(C(=O)Nc2ccc3oc(-c4cccnc4)nc3c2)oc2ccccc12,-3.6,40.3,-1.2,19.9*,-1.0
O=C(NC1CCCC1)c1ccc2nc[nH]c2c1,-12.3,12.5,-0.67,8.1,11.0
Cc1cc(C)nc(-n2nc(C)cc2Nc2ccccc2)n1,-12.6,12.1,0.56,4.9,10.4
Cc1nn(-c2ccccc2)c2sc(C(=O)O)cc12,102.0*,15.8,-0.5,x,-0.3
O/N=C1\CC(O)Cc2nonc21 (configuration not stated),-7.1,-10.3,-0.38,4.5,5.2
CC(CCc1ccccc1)NC(=O)c1nnc(Cc2ccc(F)cc2)o1 (configuration not stated),-9.0,1.2,1.27,4.3,8.8
CCn1c(CNC(=O)c2ccc(OC)c(OC)c2)nnc1SCC(=O)c1ccc(OC)cc1,-11.9,9.5,-1.16,1.3,2.9
CCC(C(=O)Nc1cc(C)nn1-c1nc(C)cc(C)n1)c1ccccc1 (configuration not stated),66.3*,33.0,-0.09,4.0,5.6
SMILES,Cdc25B inh,DUSP1 inh,WNV NS2B-NS3 inh,ROCK2 inh,PKA inh
Nc1ccc2[nH]ncc2c1,-19.5,-6.8,-0.26,32.3*,0.3
c1cc2c(cc1Nc1nc(-c3ccc4c(c3)OCO4)cs1)OCCO2,6.4,-1.9,0.31,24.1*,12.4
O=C(c1ccco1)N1CCN(c2cc(=O)n(C3CCCCC3)c(=O)[nH]2)CC1,64.8*,1.4,-0.58,-0.4,-4.0
CCOC(=O)C1=C(CSc2nc(-c3ccncc3)ccc2C#N)OC(N)=C(C#N)C1c1cccnc1 (configuration not stated),-26.1,9.5,-0.95,20.8*,5.4
CCC(C(=O)NCc1ccc(F)cc1)N(Cc1ccco1)C(=O)c1snc(C(N)=O)c1N (configuration not stated),3.2,-4.5,-0.9,2.3,5.5
CCCCCc1c(C)nc(NCc2ccccc2)[nH]c1=O,-12.0,3.7,-0.15,3.6,10.5
O=C(Oc1cccc2c(=O)[nH]ccc12)c1ccccc1,1.7,3.6,-0.76,18.2*,1.7
Nc1cc(OC(=O)c2cccs2)nn1S(=O)(=O)c1ccc(F)cc1,-6.0,1.2,-5.26*,5.2,10.9
COc1ccc(-n2nnnc2SCC(=O)Nc2ccc3c(c2)OCCO3)c(OC)c1,-13.7,101.7*,-1.58,4.9,3.9
O=c1[nH]cnc2cc(-c3ccccc3)sc12,-37.5,-16.4,-0.21,10.0,15.2
CCOC(=O)CSc1nnnn1-c1cc(OC)c(Cl)cc1OC,50.8*,5.7,-0.99,5.2,7.8
Cc1ccc(SCCNS(C)(=O)=O)cc1,-4.5,-2.3,-0.58,2.3,-0.8
COc1ccc(C(=O)CSc2nnc(CNC(=O)c3ccc(OC)c(OC)c3)n2C)cc1,-9.6,73.6*,-0.32,6.7,9.6
CCOC(=O)C1=C(C(C)=O)C(c2cccnc2)C(C#N)=C(N)O1 (configuration not stated),2.3,-27.5,0.25,2.8,3.7
CCCCc1c(C)nc(N)[nH]c1=O,-5.6,5.0,0.5,18.4*,7.3
Cc1ccc(CN2CCN(CC(=O)N3CCC(C(N)=O)CC3)C2=O)cc1,69.9*,-1.5,0.7,4.2,9.1
CNC(=O)c1nnc(Cc2ccc(F)cc2)o1,-2.9,1.2,-3.15*,-4.7,1.8
COc1cc(-n2nnnc2SCC(=O)N2CCN(c3ccc(F)cc3)CC2)c(OC)cc1Cl,-0.1,0.1,0.62,7.5,6.3
COc1ccc2[nH]c(C(=O)O)c(CCC(=O)O)c2c1,-0.5,-5.2,0.58,5.8,7.2
Cc1nn(-c2ccccc2)c2sc(C(=O)OC3CCOC3=O)cc12 (configuration not stated),1.3,31.2,-3.5*,-1.0,-4.0
COc1cccc(N2CCN(C3CC(=O)N(c4cccc(Cl)c4)C3=O)CC2)c1 (configuration not stated),92.3*,-15.7,0.31,-1.2,-8.3
Cc1ccc(S(=O)(=O)N(C)c2nonc2C)cc1,-0.5,-9.1,-1.86,4.4,14.5
O=C1CC(N2CCN(c3ccc(F)cc3)CC2)C(=O)N1Cc1ccc(N2CCCC2=O)cc1 (configuration not stated),-0.8,-5.0,0.44,4.9,4.8
CCOC(=O)c1sc2nc(-c3ccco3)c3c(c2c1N)CC(C)(C)OC3,6.8,37.9,0.3,1.3,6.8
Cc1nn(-c2ccccc2)c(OC(=O)c2cccs2)c1S(=O)(=O)c1ccccc1,4.9,-8.8,-1.19,-0.5,-4.1
C=CCn1c(SCC(=O)OC)nc2sc3c(c2c1=O)CCN(C)C3,-26.6,-11.6,-7.36*,6.2,5.9
CC1(C)Cc2c(c(-c3ccco3)nc3n[nH]c(N)c23)CO1,0.8,14.9,0.95,1.6,30.6*
O=C1CCN2C=Nc3cccc4ccc1c2c34,79.9*,10.7,-0.54,2.6,8.1
Nc1cc(OC(=O)c2cccs2)nn1S(=O)(=O)c1ccccc1,-5.8,5.3,-8.13*,9.6,7.1
COc1cc(C)nc(Oc2ccc(=O)n(C)n2)n1,-26.6,-16.4,0.65,1.3,7.2
